Experimental data as given in PubChem BioAssay (NCI).
The panel holds about 79,000 compounds, 15% with a hit somewhere; the sample as a whole holds those more often. Calls of active or inactive are those of the source. Rule as the data show it: active = growth inhibition above about 70%; inactive = the rest. Where a SMILES comes first, the peptide text is derived from it. [ ]: non-standard residue; d: D form. The star is where a group is joined. ξ: configuration not given here. ξE = NC(CCC(=O)O)C(=O)O; Cbz = O=C(OCc1ccccc1)*

Assays:
[1] = NCI Yeast Anticancer Drug Screen. Data for the rad50 strain (AID 155);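 also: 0% = growth of vehicle-only cultures of the same strain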; conditions: S. cerevisiae rad50 strain growth inhibition; at 50.0 µM; hits give high values
Outline: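 A DNA repair-deficient yeast mutant serves as the test organism; compound-induced growth inhibition is calculated against vehicle-treated cells.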

[2] = NCI Yeast Anticancer Drug Screen. Data for the mec2-1 strain (AID 157); conditions: S. cerevisiae mec2-1 strain, at 50.0 µM, hits give high values
Outline: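 Using mec2-1 yeast: add compound, measure growth, express inhibition versus vehicle-treated cultures.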

[3] = NCI Yeast Anticancer Drug Screen. Data for the sgs1 mgt1 strain (AID 161);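 also: 0% = growth of cultures given vehicle only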; conditions: S. cerevisiae sgs1 mgt1 strain, at 50.0 µM, hits give high values
Outline: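 Compounds are added to genetically altered yeast, and growth is compared with cultures given vehicle alone to give percent inhibition.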

[4] = NCI Yeast Anticancer Drug Screen. Data for the cln2 rad14 strain (AID 165);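 also: 0% = growth equal to vehicle treated cultures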; conditions: S. cerevisiae cln2 rad14 strain, at 50.0 µM, hits give high values
Outline: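 Yeast strain cln2 rad14, bearing defects in cell cycle control and DNA repair, serves as the test system; values reflect growth inhibition compared with vehicle.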

[5] = NCI Yeast Anticancer Drug Screen. Data for the bub3 strain (AID 167); conditions: S. cerevisiae bub3 mutant strain, at 50.0 µM, hits give high values
Outline: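 Inhibition values come from growth of compound-treated mutant yeast normalised to vehicle-treated controls.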

[6] = NCI Yeast Anticancer Drug Screen. Data for the mlh1 rad18 strain (AID 175); conditions: S. cerevisiae mlh1 rad18 strain growth inhibition; at 50.0 µM; hits give high values
Outline: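 Steps: expose repair-defective yeast to compound; measure growth; express inhibition against vehicle-treated controls.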

Measured: growth inhibition

O=C(O)CCC(NC(=O)OCc1ccccc1)C(=O)NCC(=O)O (stereo unspecified) (Cbz-[ξE]-Gly-OH)
inactive: [1] 12.3% | [2] 2.85% | [3] 0.35% | [4] 46.8% | [5] 3.15% | [6] -6.5%

Oc1ccc(O)c(CCCCCc2cc(O)ccc2O)c1
active: [1] 76.3% | [5] 70.2% | [6] 97.7%
inactive: [2] 37.4% | [3] 66.5% | [4] 34.4%

CCN(c1ccccc1)S(=O)(=O)c1ccc(Oc2ccccc2)c(N)c1
inactive: [1] 27.2% | [2] -18.9% | [3] 16.9% | [4] 12.5% | [5] 36.5% | [6] -10.8%

CC1(C)OCC(C2OC3OC(C)(C)OC3C2OP(=O)(N2CC2)N2CC2)O1 (stereo unspecified)
inactive: [1] -16.1% | [2] -31.4% | [3] -38.9% | [4] -49.2% | [5] -70.8% | [6] -73.4%

Clc1cnnc2nc[nH]c12
inactive: [1] -10.8% | [2] -7.4% | [3] -24.2% | [4] -28.1% | [5] -15.8% | [6] -23.2%

O=C(O)C(C(=O)O)C(c1cccc([N+](=O)[O-])c1)C(c1ccccc1)[N+](=O)[O-] (stereo unspecified)
inactive: [1] 52.5% | [2] 18.2% | [3] 45.5% | [4] 12.2% | [5] 22.2% | [6] 37.7%

CC(NC1=CC(=O)c2cccnc2C1=O)C(O)c1ccccc1 (stereo unspecified)
inactive: [4] 27.5% | [5] 64.2%
active: [1] 82.8% | [2] 80.8% | [3] 72.1% | [6] 71.3%

NC(=O)N/N=C/c1cccc(O)c1O
inactive: [1] 6% | [2] -6.2% | [3] -24.7% | [4] -10.2% | [5] -2.9% | [6] 5.75%

NC(=O)O/N=C/c1ccccn1
inactive: [1] -12.1% | [2] 2.75% | [3] -17.4% | [4] -10% | [5] -2.65% | [6] -6.95%

Cc1cccn2c(C)nnc12
inactive: [1] 3.4% | [2] 25.7% | [3] -1.35% | [4] 17.6% | [5] 28.1% | [6] 12.7%

CC1CCC/C1=C(/I)C(=O)c1ccccc1 (stereo unspecified)
inactive: [1] 2.25% | [2] -6.75% | [3] 24.6% | [4] 7.85% | [5] -2.15% | [6] -59.6%

COc1ccc([N+](=O)[O-])c2c(NCCC[N+](C)(C)[O-])c3ccccc3nc12
inactive: [1] 24.9% | [2] -13.3% | [3] 3.05% | [4] -46.8% | [5] -19.2% | [6] 19.7%

O=C(/N=C/c1c(O)c2ccccc2oc1=O)NC1CCCCC1
inactive: [1] -16.1% | [2] -9.2% | [3] -25.9% | [4] 0.65% | [5] -17.6% | [6] -5.8%

COc1ccc(C(c2cc(OC)c(OC)c(OC)c2)N2C(=O)CCC2C(=O)O)cc1 (stereo unspecified)
inactive: [1] -21.6% | [2] -13.6% | [3] -16.6% | [4] -11.8% | [5] -4.15% | [6] -8.3%

O=[N+]([O-])c1ccc(C=C2C=c3ccccc3=C2)cc1
inactive: [1] 5.8% | [2] 1.1% | [3] -14.4% | [4] -28.9% | [5] 5.3% | [6] 7.3%

O=c1/c(=C/c2ccc(Cl)cc2Cl)sc2nc3ccccc3n12
inactive: [1] 4.1% | [2] -23.4% | [3] -0.15% | [4] -12.8% | [5] -22.5% | [6] -7.45%

Cc1c(Br)c(Br)nn1C(C)C(=O)N(C)C (stereo unspecified)
inactive: [1] 1.75% | [2] 1.6% | [3] -4.55% | [4] -40.8% | [5] -31.8% | [6] 4.45%

NS(=O)(=O)c1ccc(NC2(C(=O)O)CCCC2)cc1
inactive: [1] -18.4% | [2] -9.3% | [3] -0.9% | [4] -9.4% | [5] -38.5% | [6] -21.5%

CCCNCC(O)c1cc(C(F)(F)F)nc2c(C(F)(F)F)cccc12 (stereo unspecified)
inactive: [1] 29.4% | [2] -0.15% | [3] 2.25% | [4] -25.4% | [5] 0.6% | [6] 19.1%

CCC(=O)Nc1ncnc2ncn(C(=O)CC)c12
inactive: [1] -8.7% | [2] -48.2% | [3] -32.9% | [4] -23.6% | [5] -45.1% | [6] 9.65%

NC(=O)N/N=C/c1cccc([N+](=O)[O-])c1
inactive: [1] -7% | [2] 27.8% | [3] -5.9% | [4] -32.5% | [5] 25.6% | [6] 0%

NC(=O)CCC(N)=O
inactive: [1] 22.6% | [2] 5.75% | [3] 5.25% | [4] -5.4% | [5] 17.1% | [6] 1.45%

O=C(O)c1ccccc1-c1ccccc1C(=O)Nc1ccc2c(c1)[nH]c(=O)c1ccccc12
inactive: [1] -13.8% | [2] -3.85% | [3] -21.8% | [4] 46.9% | [5] -15.8% | [6] -22.3%

Cc1ccc(CN2CCOCC2)c(O)c1
inactive: [1] 18.9% | [2] 9.15% | [3] -0.65% | [4] -0.1% | [5] -7.45% | [6] -11.4%

CC(=O)OCC1OC(n2c3c(cc(C#N)c2=S)CCCCCC3)C(OC(C)=O)C(OC(C)=O)C1OC(C)=O (stereo unspecified)
inactive: [1] 22.2% | [2] 4.45% | [3] 12.1% | [4] -12.8% | [5] -4% | [6] 33.4%

CCOC(=O)NC(=O)c1cn(CCCOC(=O)CCCCCCCCCCC(=O)OCCCn2cc(C(=O)NC(=O)OCC)c(=O)[nH]c2=O)c(=O)[nH]c1=O
inactive: [1] -28.5% | [2] -24.2% | [3] -12.4% | [4] 18.6% | [5] -0.95% | [6] -18.9%

O=C1C(CCCS)C(c2ccccc2)=NN1c1ccccc1 (stereo unspecified)
inactive: [1] 54.9% | [2] 3.9% | [3] 18.4% | [4] -12.8% | [5] 0.45% | [6] 39%

C/C=C1\CN2CCc3c([nH]c4ccccc34)C2C=C1CCO (stereo unspecified)
inactive: [1] -19.1% | [2] -34.4% | [3] -26.4% | [4] -13.2% | [5] -41.1% | [6] -43.7%

OCC1C2C=CC1CC2 (stereo unspecified)
inactive: [1] -1.4% | [2] -1.8% | [3] 15.2% | [4] -0.85% | [5] 11.7% | [6] -2.7%

Cc1ccc(-c2cc(=O)c3cc(C)c(C)c(C(=O)O)c3o2)cc1
inactive: [1] 3.15% | [2] 0.25% | [3] 10.8% | [4] 19.9% | [5] 7.1% | [6] 10.8%

COc1ccc(NC(=O)CC(=O)N/N=C(/C)c2cc3cc(N=Nc4ccccc4Cl)ccc3oc2=O)cc1
inactive: [1] 11.3% | [2] 14.2% | [3] 24.1% | [4] 34% | [5] -11.8% | [6] -10.2%

COc1ccc(/C=C/C(CC(NO)c2ccc(OC)cc2)=N\O)cc1 (stereo unspecified)
inactive: [1] 0.1% | [2] -4.25% | [3] 3.05% | [4] -38% | [5] -8.7% | [6] 3.8%

O=C1c2ccccc2C(=O)N1CC1CC(S(=O)(=O)c2ccccc2)=NO1 (stereo unspecified)
inactive: [1] -1.8% | [2] -15.2% | [3] -0.4% | [4] -0.4% | [5] -7.6% | [6] 5%

Nc1cccc2ccc(S(=O)(=O)O)cc12
inactive: [1] -3.05% | [2] -9% | [3] -24.4% | [4] -13.8% | [5] -9.9% | [6] 8.85%

Cc1c(Cl)cccc1NC(=O)C1CC(Br)C(Br)CC1C(=O)O (stereo unspecified)
inactive: [1] 1.5% | [2] 6.7% | [3] 1.5% | [4] -48.5% | [5] 9.35% | [6] 31.3%

CN(C(=O)c1ccncc1)c1ccccc1
inactive: [1] -11.4% | [2] -33.1% | [3] -14.1% | [4] 3.85% | [5] -31.1% | [6] 8.5%

COc1ccc(/C=C2\N=C(c3cc(OC)c(OC)c(OC)c3)OC2=O)cc1OC
inactive: [1] 7.1% | [2] 10.9% | [3] 8.5% | [4] 29.9% | [5] -1.85% | [6] 25.1%

COc1cc(OC)cc(C(=O)NN)c1
inactive: [1] 19% | [2] -2.2% | [3] 5.1% | [4] 17.4% | [5] 0.5% | [6] -18.6%

COc1cccc(/C=C/c2cc3c(cc2Br)OCO3)c1
inactive: [1] 3.3% | [2] -3.35% | [3] 2.55% | [4] 3.65% | [5] 1.9% | [6] -6.3%

CNCCCC1c2ccccc2C=Cc2ccccc21
inactive: [1] 5.5% | [2] 2.9% | [3] 12.8% | [4] -1.7% | [5] 0.15% | [6] 11.8%

CC(=O)Nc1ccc(S(=O)(=O)Nc2c(-c3ccccc3)[nH]c(C)c2C(C)=O)cc1
inactive: [1] 1.65% | [2] 7.85% | [3] -10.3% | [4] -0.65% | [5] 1.65% | [6] 13.8%
